In all, about 52,000 compounds went through this assay and about 4,300 (8.3%) were called active. This is one part of a sample in which actives are shown more often than they occur. Values without a mark were called inactive. Rule as the data show it: active = survival mostly below about 52% (no sharp cut-off); inactive = mostly above about 56%.

For this test, the system named is DeltatarO mutant. Description: growth inhibition of S. aureus wild type versus tarO mutant, primary screen, teichoic acid synthesis inhibitors, RN4220, OD600 (AID 463173). As to conditions: OD600, 18 h, stronger effect = lower value, screened at 18.75 µg/mL (by protocol).
Turning to `N#Cc1cn(CC(=O)NCc2ccccc2)c2ccccc12`, the survival was 87%.
For `CN(C(=O)c1cc2nc(-c3ccco3)cc(C(F)(F)F)n2n1)C12CC3CC(CC(C3)C1)C2` the value was 110%; for `COc1cc(-c2noc(-c3ccc(N4CCOCC4)c([N+](=O)[O-])c3)n2)cc(OC)c1OC`, 66%; for `COc1ccc(N2CCN(C(=O)Nc3ccccc3Cl)CC2)cc1`, 167%.
With `COc1cccc(NC(=O)CN(CCc2ccccc2)S(=O)(=O)c2ccc(Cl)cc2)c1` the figure was 52%; with `CN(C)CCNC(=O)CCCn1c(=O)c2cccn2c2ccccc21`, 64%.
As for `CCOC(=O)c1c(C)sc(-c2c(-c3ccc4c(c3)OCCO4)[nH]c3c2c(=O)[nH]c(=O)n3C)c1O`, the survival is 106%.
Take `CNc1nc2ccccc2o1`: the survival is 89%.
For `CC1=C(C(=O)Nc2ccc(C)cc2C)C(c2ccc([N+](=O)[O-])cc2)n2ncc(C(=O)Nc3ccc(F)cc3)c2N1` (stereo unspecified) the value was 101%.
With `CCN(CCCNC(=O)Cn1ncc2c([nH]c3ccc(C)cc32)c1=O)c1ccccc1` the figure was 115%; with `COc1ccc(Cl)cc1NC(=O)Cn1nc(C(F)(F)F)c2c1CCC2`, 72%; with `COc1ccc(NC(=O)c2nc(SCc3ccccc3F)ncc2Cl)cc1`, 73%.
On to `COc1ccc(OCC(=O)OCc2cc(=O)n3nc(C4CC4)sc3n2)cc1`, for which the survival is 61%.
As to `COCCNC(=O)c1ccc2c(=O)n(CCOC)c(SCC(=O)c3c[nH]c4ccccc34)nc2c1`, the survival was 17% (active).
With `COC(=O)c1ccc(Cn2c(SCC(=O)NCc3ccccc3)nc3ccccc32)cc1` the figure was 102%; with `Cc1ccc(NC(=O)CN2C(=O)CCSc3ccc(S(=O)(=O)N4CCCC4)cc32)cc1`, 86%.
With `Cc1cc(C)cc(NC(=O)CN2C(=O)c3ccccc3Sc3ccc(C(=O)N4CCOCC4)cc32)c1` the figure was 89%; with `O=c1oc2ccc3ccccc3c2cc1-c1nnc(Nc2ccc(F)cc2)s1`, 78%; with `COc1cccc(C(=O)Nc2nnc(S(=O)(=O)N3CCCC3)s2)c1`, 33% (active).
Turning to `O=C(Cn1c(=O)c2cccn2c2ccc(F)cc21)Nc1cccc(F)c1`, the survival was 64%.
With `COc1ccc(-c2noc(CSc3nnc(C)n3-c3ccc(C)cc3)n2)cc1` the figure was 57% (active).
For `COc1cccc(-c2cc(C(F)(F)F)nc(NCCc3ccccc3)n2)c1` the value was -8% (active); for `O=C(CCc1cn(Cc2ccccc2Cl)c2ccccc12)NC1CCCCC1`, 71%.
For `COc1ccc(OC)c(C2c3c(oc4ccc(C)cc4c3=O)C(=O)N2CCCN(C)C)c1` (stereo unspecified) the value was 73%.
In the case of `Cc1ccc(CN(C(=O)Nc2cccc(Cl)c2)c2ccccn2)cc1`, the survival is 40% (active).
Regarding `CC(C)c1ccc(OCC(=O)NC(Cc2c[nH]c3ccccc23)C(=O)O)cc1` (stereo unspecified), the survival is 42% (active).
With `CNC(=O)c1c[nH]c2ccc(S(=O)(=O)Nc3cccc(Cl)c3C)cc2c1=O` the figure was 91%; with `Cc1cc(C)c(Cn2c3ccccc3c3cnn(CC(=O)NCCc4ccccc4)c(=O)c32)c(C)c1`, 133%; with `CC1CCN(S(=O)(=O)c2ccc3nc(N4CCN(c5ccccc5)CC4)ccc3c2)CC1`, 78%.
For `Cc1ccc(OCC(=O)OCc2cc(=O)n3nc(C4CCCCC4)sc3n2)cc1` the value was 120%; for `O=C(/C=C/c1ccccc1)N1CCN(Cc2cc(=O)n3nc(-c4ccccc4)sc3n2)CC1`, 90%.
For `Fc1ccc(-c2cn3ccccc3n2)cc1` the value was 74%.
As to `COc1ccccc1CNC(=O)CCCCn1c(=O)c2ccccc2n(Cc2ccccc2F)c1=O`, the survival was 93%.
With `CCc1cccc(C)c1NC(=O)Cn1ccn(-c2ccc(F)cc2)c(=O)c1=O` the figure was 52%; with `Cc1nn(C)c2c1c(C(F)(F)F)cc(=O)n2C(C)C(=O)NCCc1ccc(Cl)cc1` (stereo unspecified), 81%.
With `COCC(=O)Nc1c(C(=O)Nc2ccc(C)cc2)oc2ccccc12` the figure was 86%; with `CC(C)(C)OC(=O)N1CCC(c2c(C(=O)NCc3ccco3)cnn2-c2ccc(F)cc2F)CC1`, 83%.
For `Cc1ccc(C)c(N2CCN(C(=O)c3cc4cc5ccc(C)cc5nc4o3)CC2)c1` the value was 90%; for `COC(=O)C1=C(C)NC(=O)C1(NC(=O)c1cc(OC)c(OC)c(OC)c1)C(F)(F)F` (stereo unspecified), 54%; for `CC(=O)c1ccc(NC(=O)Cn2c(=O)c3cccn3c3ccccc32)cc1`, 42% (active).
`Cc1ccc(S(=O)(=O)Nc2cccc(-c3ccc(N4CCCCC4)nn3)c2)s1`: the survival is 76%.
With `CCC(=O)N1c2ccccc2CC1C(=O)NCc1ccc(CC)cc1` (stereo unspecified) the figure was 100%.
With `CCc1ccc(NC(=O)Cn2c(=O)n(-c3ccccc3C)c(=O)c3c2c2cc(OC)ccc2n3C)cc1` the figure was 67%; with `Cc1ccc(NC(=O)Cn2c(=O)n(CC(=O)NCCc3ccccc3)c(=O)c3ccccc32)cc1C`, 67%.
For `CCCS(=O)(=O)c1ncc(Cl)c(C(=O)N(Cc2ccccc2)Cc2ccco2)n1` the value was 40% (active); for `O=C(CCn1c(=O)c2cccn2c2ccc(F)cc21)NCc1ccccc1F`, 45% (active); for `O=c1c(NCCc2ccc(Cl)cc2)nccn1-c1ccccc1`, 55%.
Regarding `Oc1c(C(c2ccccc2F)N2CCOCC2)sc2nc(-c3ccco3)nn12` (stereo unspecified), the survival was 80%.
As for `Cc1cccc(NS(=O)(=O)c2ccc(Cl)c(C(=O)Nc3ccccc3C)c2)c1`, the survival is 71%.
On to `CCN(c1cccc(C)c1)c1ncnc2c1cnn2-c1cccc(Cl)c1`, for which the survival was 70%.
For `COc1ccc(C(=O)CC2(O)C(=O)N(Cc3ccccc3)c3ccc(Br)cc32)cc1` (stereo unspecified) the value was 50%; for `O=S(=O)(Nc1cccc(-c2ccc(N3CCCCCC3)nn2)c1)c1ccccc1`, 6% (active); for `COc1ccc(CNC(=O)c2cnn3c(C)c(Cc4ccc(F)cc4)c(C)nc23)cc1`, 80%.
As for `Cc1cc(Nc2cccc(Cl)c2)nc2ccc(NC(=O)Cc3cccc(C(F)(F)F)c3)cc12`, the survival was 64%.
On to `N#C/C(=C\c1ccc(-c2ccccc2C(=O)O)o1)c1nc2ccccc2[nH]1`, for which the survival is 76%.
For `O=C(Nc1ccc(-c2nc3cc(Cl)ccc3o2)cc1)c1cc(Br)ccc1Cl` the value was 93%.
For `COc1cc(OC)c(NC(=O)CC(c2cccs2)N2Cc3ccccc3C2=O)cc1Cl` (stereo unspecified) the value was 92%; for `CC(=O)Nc1nonc1-c1nnc(SCC(=O)Nc2ccccc2)n1-c1ccccc1`, 39% (active); for `CCOC(=O)c1cn(CC(=O)Nc2ccc(OC)cc2OC)nn1`, 83%.
With `COc1ccc(OC)c(Nc2ncc3c(n2)CCN(Cc2cc(OC)c(OC)c(OC)c2)C3)c1`, the survival was 81%.
With `CC1=Nc2cc(C(=O)NC3CCCC3)ccc2Sc2ccc(C)cc21` the figure was 59%; with `CCc1ccc(OCC(=O)N(Cc2ccc(Cl)cc2)C2CCS(=O)(=O)C2)cc1` (stereo unspecified), 57% (active); with `CCCCCn1c(=O)[nH]c2cc(C(=O)N3CCN(c4cccc(OC)c4)CC3)ccc2c1=O`, 55% (active).
For `CC(C)c1ccc(OCC(=O)Nc2cc(-c3nc4ncccc4o3)ccc2Cl)cc1` the value was 150%; for `O=C(COc1cccc(-n2cnnn2)c1)NC1CCCCC1`, 83%.
With `Nc1nonc1-c1nc2ccccc2n1CC(=O)Nc1ccccc1C(=O)O` the figure was 45% (active).
Regarding `Cc1ccc(C)c(S(=O)(=O)c2cnc(SCC(=O)Nc3ccc(F)cc3F)[nH]c2=O)c1`, the survival was 43% (active).
Consider `CCC(Cn1nnc2ccccc2c1=O)NC(=O)Nc1cc(OC)cc(OC)c1` (stereo unspecified), for which the survival is 88%.
For `COc1ccc(NC(=O)Cn2c(=O)n(CCC(=O)NCC3CCCO3)c(=O)c3cc(OC)c(OC)cc32)cc1` (stereo unspecified) the value was 72%; for `Cc1ccc(-c2onc(C)c2C)cc1S(=O)(=O)N1CCc2ccccc21`, 86%; for `Cc1cccc(NC(=O)Nc2cccs2)c1C`, 93%.
In the case of `Cc1ccc(Cl)cc1N1CCN(CCCNc2ncnc3onc(-c4ccc(F)cc4)c23)CC1`, the survival is 80%.
`CCn1c(C(=O)Nc2c(C)cccc2C)cc2sc(Cl)cc21`: the survival was 60% (active).
For `COc1cccc(Cn2c(=O)cc(C)c3c(C)nn(C)c32)c1`, the survival is 89%.
With `CCOc1cc(CNc2ccc(O)cc2)ccc1OCc1ccc(Cl)cc1` the figure was 53%.
With `CCn1cc(C(=O)N(C)Cc2ccccc2)c(=O)c2cc(S(=O)(=O)N3CCc4ccccc4C3)ccc21` the figure was 65%.
With `Cc1nnc(SCc2ccccc2)c2cc3sccc3n12` the figure was 53%.
Turning to `Cc1ccc(C(=O)CSc2nnc(-c3ccccc3)n2-c2ccccc2)cc1`, the survival was 99%.
With `COc1ccc(OC)c(S(=O)(=O)N2CCC(c3ccncc3)CC2)c1` the figure was 122%.
With `O=C(N/N=C/c1ccco1)C1c2ccccc2Oc2ccccc21` the figure was 96%.
For `O=c1oc2ccccc2cc1-c1cn2cc(Cc3ccc(F)cc3)sc2n1` the value was 128%; for `CCc1c(C)sc(NC(=O)c2cc(-c3cccc(Cl)c3)on2)c1C#N`, 69%; for `COc1cc2c(cc1OC)C(COc1ccccc1OC)N(C(=O)c1ccc(S(=O)(=O)N3CCCC3)cc1)CC2` (stereo unspecified), 32% (active).
Consider `CC(C)(C)C(=O)C1C2C3COC(O3)C(=O)C2C2C=Cc3ccccc3N21` (stereo unspecified), for which the survival is 124%.
For `Cc1ccc(NC(=O)C2CCCN(S(=O)(=O)c3cccc4cccnc34)C2)c(C)c1` (stereo unspecified), the survival is 78%.
With `O=C(CN1CCN(c2ccc(F)cc2)CC1)N1CCCC1` the figure was 83%; with `CCOc1ccc(Nc2nc3c(S(=O)(=O)c4ccc(CC)cc4)nnn3c3ccc(Cl)cc23)cc1`, 104%; with `CCCOC(=O)c1ccc(Cn2nnc3sc4c(c3c2=O)CCC(C)C4)cc1` (stereo unspecified), 79%.
With `COc1ccccc1/C=C/C(=O)N1CCC(C(N)=O)CC1` the figure was 99%; with `O=C(Cn1c(=O)ccc2cc(S(=O)(=O)N3CCCC3)ccc21)NCc1ccc(Cl)cc1`, 102%; with `COCCn1ccc2c(OCC(=O)Nc3cccc(OC)c3)cccc2c1=O`, 92%.
`Cn1c(C(=O)N(Cc2ccccc2)C(C)(C)C)cc2sccc21`: the survival was 109%.
For `Cc1cccc(NC(=O)Nc2ccc(Br)cc2)n1` the value was 126%; for `COc1cc(-c2noc(CSc3nc(-c4ccc(F)cc4)cc(=O)[nH]3)n2)cc(OC)c1OC`, 69%; for `Cc1ccc(S(=O)(=O)N(Cc2nc(-c3cccc(C)c3)no2)C2CCCCC2)cc1`, 46% (active).
With `Cc1cc(Cl)ccc1OCCSc1nnc(-c2cccs2)o1` the figure was 37% (active).
With `Cc1ccc(-n2ncc3c(N(CCO)Cc4ccccc4)ncnc32)cc1` the figure was 8% (active).
For `CCOc1ccc(C2=C(C(=O)CC)Sc3nncn3N2C(=O)CC)cc1`, the survival is 17% (active).
As for `COc1ccccc1OC(C)C(=O)Nc1ccc(-c2nc3ccccc3s2)cc1` (stereo unspecified), the survival was 64%.
`Cc1c(Cl)cccc1NC(=O)C(=O)NCCc1csc2nc(-c3ccccc3F)nn12`: the survival is 6% (active).
For `CCOc1ccc(Nc2nc3cc(Cl)c(Cl)cc3nc2-n2nc(C)cc2C)cc1` the value was 87%.

These data come from PubChem BioAssay AID463173 (ICCB-Longwood Screening Facility, Harvard Medical School, 2010).
